Laboratory results: PubChem BioAssay AID1508600 (Functional Genomics Laboratory (NCATS/FGL), 2020)
Screen size: about 53,000 sequences; about 3,700 (7%) were called active. The sample as a whole holds a higher share of actives than the screen did. A number with no mark means an inactive call.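 Rule for the calls: active = gene knockdowns whose robust z-score for IL-1 alpha signal is at least 2 or at most -2, so actives lie on both sides; inactive = the rest.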

Test: Components of the Cytosolic LPS Sensing Pathway: Gene Identification via Genome-wide siRNA Screen;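 note: robust z of the log signal after scaling to non-targeting control siRNA wells of the plate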
Details: RAW264.7 macrophages, IL-1a HTRF, actives lie on both sides, screened at 100 nM (by protocol), cells primed 5 h with Pam3CSK4 first
In short: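 IL-1a HTRF of supernatants after 24 hour LipidA transfection of Pam3CSK4-primed (5 hours) RAW264.7 cells, 48h post-siRNA transfection (100 nM). Scores: percent of plate negative-control median, then log-based robust z-score.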
With GCCCUAUUCCCAACUAUUCTT against Nefl the z-score was -0.481.
In the case of GCCUUUUAAUAGAUGUCAUTT against Vta1, the z-score is reported as -0.201.
With GGAACAGAAAACCAUAUAATT against Snx29 the z-score was -2.54 (active).
In the case of GGACUCCAAGAUCAUGGUCTT against Pnck, the z-score is reported as 1.07.
GGUGUACGAGAUCCAGGACTT against Eif3l showed a z-score of -0.699.
With GGUCAUCCUUCUAUUCUCUTT against Olfr648 the z-score was -2.01 (active).
In the case of GGAAGUACAGAAUUUUGAATT against Sft2d2, the z-score is reported as 1.46.
With GGUUUCUGCCCAGAGUCUATT against 2010106E10Rik the z-score was -2.78 (active).
In the case of “GGUUUAUGCAAUGAAGCUUTT against Rock2”, the z-score is reported as -0.0928.
Work on GCAUGCGACUCUGUUCUCGTT against Gtf2a2 yielded a z-score of -0.228.
In the case of GGACACAAGCCUAUUCCAATT against Rffl, the z-score is reported as 1.59.
With GGUUCGUGUGGUUUAACAUTT against Afg3l1 the z-score was 1.55.
Sequence UCAGCUGGUUUUAAUCUCUTT against Olfr1029 has a z-score of -0.193.
For GGAUACCCUGCUUCCAAAATT against Hpd, the z-score was 2.23 (active).
With GGAGGGCAGAUCUACGAUGTT against Aars the z-score was 0.182.
Work on GGCAUGAUGCUGAUCAUUCTT against Olfr1100 yielded a z-score of -0.0763.
For GGAAUGGGCAGUAUGAGUUTT against Ocrl, the z-score was -1.73.
GGACAGCUCUCAGAAUUCUTT against Ctse showed a z-score of -1.13.
In the case of GCUGUGCAGCCACAAGUGATT against Gpr142, the z-score is reported as 8.63 (active).
CCAAGAUAGUCCCUAUCCCTT against Scamp3 showed a z-score of 0.346.
For GGACGAAAUCUUGUCUGAUTT against Atg4b, the z-score was 2.59 (active).
For GGAGCAGUCUCCUUUUUGUTT against Pcnp, the z-score was 2.14 (active).
For GCGGGAGAAGCUAAUGAAATT against Ndufs5, the z-score was 2.21 (active).
GUUCCCGUUCUACGAGAAGTT against Foxl2 gave a z-score of 1.22.
CGGUUGUCUUCCUCUUAGUTT against Fzd5 showed a z-score of -0.52.
With GGCCUUCCGCAUUUUAUCATT against Zfp729a the z-score was 2.43 (active).
GGUAAUGAAUAGGAAACUCTT against Ostm1 gave a z-score of -0.773.
With GCGCAACUAAAACAGAUUGTT against Eif2ak1 the z-score was 2.2 (active).
With GGAACGUAUACCUAUACCCTT against Huwe1 the z-score was -0.263.
With CCAGAAACACUAGUAAAGGTT against Dppa3 the z-score was -0.0972.
With GGUUACCUCCACCAGAUCATT against Avpi1 the z-score was -0.326.
Work on GCUUGAUCGCUUUCAACUCTT against Coro7 yielded a z-score of 0.734.
In the case of GGCCAGAGAAGAUUACUUUTT against Ajuba, the z-score is reported as 1.03.
“GGCCUUUUCCAUAAACUUUTT against Ddx60” showed a z-score of 0.873.
In the case of GCCAGCUACCGAGUCUAUUTT against Tkt, the z-score is reported as 2.8 (active).
With GGCCACCUUCUUUGAGGUATT against Snai1 the z-score was 1.11.
For CCACUUUUGUAAUGGAAGCTT against Mfsd6l, the z-score was 1.89.
Work on GCUUUCACUAAUCAGUACATT against Setd5 yielded a z-score of -0.0813.
In the case of GGAACUGGAUCCUAGGAUATT against Sh3bp5l, the z-score is reported as -1.35.
With GGGUCUUCUUCCUGAGUGUTT against Ak8 the z-score was -1.67.
In the case of GGGUUGAAGUUUGUCGAAATT against Nlgn1, the z-score is reported as 0.496.
Work on AUCGUGUUUGCUGUAUUUGTT against Olfr1258 yielded a z-score of 0.33.
With CCUUACCCUGUUAUACAAGTT against Hirip3 the z-score was 2.69 (active).
For GGAGCGAGGAAUCAAUGUUTT against Prss8, the z-score was 2.86 (active).
Work on GGUCUUCUCCAAGAUCUUCTT against Cyp26b1 yielded a z-score of 1.03.
Sequence GGCCAUUGCCUCUUCUACUTT against Plekha4 has a z-score of -0.225.
For CCUUGGGACUGACUGUAAGTT against Ptrh2, the z-score was -0.887.
Sequence CGGCCUUCUCUACAAAUCATT against Rbfa has a z-score of 0.816.
With “GGAGGACCCUAUGUCUAAUTT against Adora1” the z-score was 4.6 (active).
GGGCCUUACGUCAUUCUCUTT against Dnajb7 gave a z-score of -0.319.
In the case of CCCUCCUAUUAGCGCAUUUTT against Osbpl2, the z-score is reported as -0.239.
In the case of GGACCAUGUGGACUUUAGCTT against Sema7a, the z-score is reported as -0.522.
GGACAUCAAAGAAAAGUCATT against Gpr171 gave a z-score of 0.955.
In the case of GGAGAAACUUCUUUAAAGCTT against 5830427D03Rik, the z-score is reported as 0.573.
GGAAAAAAUCUGCAUCCGATT against Neu1 gave a z-score of -0.415.
GGGACUGGAUUUCUGUAUUTT against Derl1 gave a z-score of -0.694.
Work on “CGAAACUCCCAUUGUUAAUTT against Zfp521” yielded a z-score of 1.29.
GGAGAGCUGCAUCAAAAAGTT against Prdm16 showed a z-score of 0.545.
CGCGCAGAUGCACCAGAUUTT against 2610028H24Rik gave a z-score of 1.12.
GGAGAAAUGAAGGUAUACATT against Cert1 showed a z-score of -1.12.
In the case of CGAAUCCUUAGUUGAAGAATT against Fastkd1, the z-score is reported as 1.18.
Work on GGGAAAGGGUUUUUUAUUCTT against Slc1a1 yielded a z-score of -0.177.
For GGAAAACUUGAGGCGGAUCTT against Enkd1, the z-score was 2.63 (active).
Sequence GGAUCCUGCUCAAAAAAGUTT against Arxes1 has a z-score of -0.431.
Work on AAUGCUCAGAAAGAAUAACTT against Sprr2e yielded a z-score of -0.31.
UACUCGUAUUCUUAAUUGCTT against Acsl1 showed a z-score of -0.272.
Sequence GGUAUUUGGAGUACCCUUUTT against Arhgap11a has a z-score of 0.196.
For CGCAUAGAGCCUGUCCUCATT against Spink1, the z-score was -1.57.
GGGCUUGAUUGUGAAAGAATT against Tlr12 showed a z-score of -1.82.
For “GGUUUGACUAACUUUCCUUTT against Fbxl15”, the z-score was 0.198.
In the case of GGGAAGAGAAAACUGGACUTT against Xrcc1, the z-score is reported as 3.01 (active).
In the case of GCAUACCAAUCACAGUCGATT against Dync2li1, the z-score is reported as -2.55 (active).
CCCAAUUCCUUAACUAUUATT against Cd209a showed a z-score of 1.02.
For GGUCUGGAAUGGAGAACAGTT against Suox, the z-score was 2.73 (active).
GGUAGAAUCCGGUUACCACTT against Tox gave a z-score of 0.704.
In the case of “GGACUUGCCUUGAUCGCUATT against Mars2”, the z-score is reported as 0.853.
GGAUGACCUUGAAAGCAGUTT against Usp29 showed a z-score of -0.677.
Sequence GGACCUCAUCUACAGAAUGTT against Tssk1 has a z-score of 0.878.
Work on GGUUGUUGGAAAAAUAGAUTT against Tmem175 yielded a z-score of -0.0383.
For GCUUCAAGCCAUCCGAAUATT against Cfap36, the z-score was 0.886.
With GGUAAAGCAGUACCUUUCUTT against Mitf the z-score was 2.53 (active).
With GGAACAGAGAUAUGAAACATT against Olfr738 the z-score was -2.4 (active).
In the case of CCUGGCAGUAAAAGAUUGCTT against Ndst3, the z-score is reported as 0.836.
GGCUUCUAAGCAUACUCAGTT against Iqsec1 gave a z-score of -0.257.
For GGCUUCCAUUACCAUGAUGTT against Olfr381, the z-score was -0.318.
With GCAAACUGCCCUCUUUGUGTT against Olfr1024 the z-score was 2.54 (active).
With CCUAAAAGACUUUGGAGACTT against Arg2 the z-score was -1.09.
With GGGAAUAUCACAGGUGCCATT against Axl the z-score was -0.737.
For GGUGAUGGCUGUUCCUUUCTT against Zdhhc2, the z-score was 0.533.
Work on GGUCACCAUCAUCAUCAAUTT against Carmil1 yielded a z-score of 0.484.
Work on GGUGAUCCUUAUGCUGUUATT against Ehmt2 yielded a z-score of 0.305.
For GCCUAUCAGAAGCUGUUAATT against Eif2ak2, the z-score was 3.59 (active).
Sequence GGAGUUAGAAACUCAUUUUTT against Ppargc1b has a z-score of 1.5.
In the case of GGUGUUGAGAUCCACAAGGTT against Tceanc2, the z-score is reported as -2.44 (active).
GCUUUUUGACUACGUAGCCTT against Hkdc1 showed a z-score of 0.0141.
GGUUCUAUGCUGAAGGUCATT against Lhfpl2 showed a z-score of 0.358.
In the case of GGUAACCUAGUGUAAGUUUTT against Atg2b, the z-score is reported as -0.0782.
GCUGCAUAGACUCAUGGUUTT against Znrf1 showed a z-score of -0.408.
For CCUAUGUCAUCAUUGGAGUTT against Tmem45a2, the z-score was -0.613.
With GCCAUGCAUCUGGAUUUACTT against Nat1 the z-score was 1.19.
Sequence GGGCAAAAUACAAAAGGAGTT against Mlph has a z-score of -0.9.
Sequence GCCUUAACCACAAUUAAAATT against Etfrf1 has a z-score of -0.578.
UUCGCUCUUGGUCCCUUCATT against Olfr1322 showed a z-score of 1.06.
Sequence GCUGAAGUCUCUUCAAUGCTT against Trappc6b has a z-score of -0.71.
Work on GGUCUUUUCUACAUGUGGATT against Olfr389 yielded a z-score of 0.268.
With CCAAUCGAUACAUCAUUUUTT against Gmcl1 the z-score was 1.1.
CCCAGUUAGAAUUGUUAUCTT against Snx16 gave a z-score of 1.29.
